PLCg1 inh = inhibitors of human phospholipase C gamma1. P19174. purified PLC-gamma1, fluorogenic substrate, fluorescence. inhibition, % at 12.2 µM. 370,000 tested, 0.84% active. AID 720700; in the data active = inhibition above about 9.5%
PLC-beta3 inh = inhibitors of human phospholipase C beta3; Q01970; Purified PLC-beta3, fluorogenic substrate, fluorescence; inhibition, % at 12.2 µM; 370,000 tested, 0.18% active; AID 720704;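 note: 0% = median of compound wells on plate and 100% = full blocker control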
sPLA2-III inh = Inhibits HGIII-sPLA2 liposome hydrolysis, primary screen. inhibition, % at 12.2 µM. QFRET BODIPY PC-A2 liposome hydrolysis, fluorescence. Q9NZ20. AID 743126. 370,000 tested, 0.56% active;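 active = inhibition above mean plus 3 SD of compounds lying within the high and low control bounds, cut at about 19% in these data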;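 note: 0% = median of test compound wells and 100% = no enzyme DMSO wells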
proKLK7 act = activators of human kallikrein-7 zymogen. purified proKLK7, EDANS-DABCYL substrate fluorescence; 100% is mature enzyme control, 0% vehicle. activation, % at 7 µM. 370,000 tested, 0.9% active;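 active = activation above the mean of all tested compounds plus 3 SD, computed per campaign excluding outliers beyond control limits, cut at about 13% in these data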
Target sequence (P49862 whole entry, looked up): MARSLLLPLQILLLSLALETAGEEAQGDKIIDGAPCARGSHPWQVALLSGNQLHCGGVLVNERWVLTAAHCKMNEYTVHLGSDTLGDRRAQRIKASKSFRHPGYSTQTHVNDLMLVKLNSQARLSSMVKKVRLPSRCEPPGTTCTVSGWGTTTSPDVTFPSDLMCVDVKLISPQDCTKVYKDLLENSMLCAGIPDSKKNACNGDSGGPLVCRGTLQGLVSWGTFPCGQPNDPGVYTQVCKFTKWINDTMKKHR
ADAM10 inh = inhibits human ADAM10 | 370,000 tested, 0.62% active | AID 720582 | inhibition, % at 7 µM | O14672 | recombinant ADAM10, EDANS/DABCYL FRET peptide cleavage, 3 h;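 active = inhibition above a per-campaign cutoff equal to the mean of compounds falling between control-based bounds plus 3 SD, cut at about 20% in these data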;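 note: 0% = DMSO wells while the 100% control is not disclosed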
ADAM17 inh = inhibitors of human ADAM17. recombinant ADAM17, EDANS/DABCYL FRET peptide cleavage. inhibition, % at 6.95 µM. 370,000 tested, 0.83% active;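 active = inhibition above the mean of compounds lying between control limits plus 3 SD, set per campaign, cut at about 8.5% in these data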;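 note: 0% = DMSO-only wells as the low control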
PLCg1 ctr = inhibits human PLC-gamma1 in PLC-beta3 counter-screen; shares compounds with PLCg1 inh; purified PLC-gamma1, fluorogenic substrate, fluorescence; inhibition, % at 12.3 µM; 3,300 tested, 3.1% active; AID 743258; in the data active = inhibition above about 9.5%
PLCb3 confirm = human PLC-beta3 inhibition, confirmation | shares compounds with PLCg1 inh | purified PLC-beta3, fluorogenic substrate fluorescence | inhibition, % at 12.3 µM | 3,300 tested, 1% active | AID 743261
The depositor's hits bear a star; x = not tested or not shown. A selection: hits, their analogues and other compounds. The true share with any hit is near 3.4%. Cut-off read from the data, not from the text of the source, unless noted: active = inhibition above about 11%; inactive = the rest.

SMILES	PLCg1 inh	PLC-beta3 inh	sPLA2-III inh	proKLK7 act	ADAM10 inh	ADAM17 inh	PLCg1 ctr	PLCb3 confirm
Cc1nn(-c2ccccc2)c2sc(C(=O)NCc3ccc(F)cc3)cc12	-5	-3	-11	-1	-14	6	x	x
CCCCCCCCN1C(=O)[C@@H](CC(=O)N2CCCC2)C[C@@]2(C(=O)OC)C1=C[C@H](COCc1ccccc1)O[C@@H]2C	-1	-1	-17	1	7	4	x	x
COc1ccccc1CN(C)C(=O)C1CCCN(c2nc3ccccc3o2)C1 (configuration not stated)	-6	-4	-6	1	-6	4	x	x
CN(C)S(=O)(=O)NC(c1ccccc1)c1ccccc1	12*	7	0	0	4	4	-4	1
COC(=O)c1cccc(NC(=O)C(C)N2C(=O)c3ccccc3C2=O)c1 (configuration not stated)	10*	6	-9	0	-1	2	-3	1
COc1ccc(N(CC(=O)Nc2ccccc2OC)S(=O)(=O)c2ccccc2)cc1Cl	1	-9	-21	-1	13	8	x	x
CCOC(=O)N/N=C/c1ccc(Oc2ccccc2)cc1	9.6*	9	2	0	-6	-4	6	10
CC(C)C[C@H]1COc2cccc(F)c2S(=O)(=O)N1Cc1cn(Cc2ccc(Cl)cc2)nn1	3	2	13	0	-5	-5	x	x
COc1ccc(-c2noc3c2-c2nc(-c4ccc(Br)cc4)sc2CC3)cc1	14*	3	3	-1	-1	0	-10	-7
Cc1ccccc1CN1CCCCC(NC(=O)c2cc(-c3ccccc3)no2)C1=O (configuration not stated)	1	-1	-5	1	5	1	x	x
O=C(Nc1ccc(F)cc1)OCCN1C(=O)CCC12CCC(c1ccccc1)CC2 (configuration not stated)	-1	-3	7	-1	-4	-4	x	x
COC(=O)NC(NC(=S)Nc1ccc([N+](=O)[O-])cc1)C(Cl)(Cl)Cl (configuration not stated)	5	12*	6	0	8	5	5	7
CCOC(=O)C1=C(O)/C(=C\c2sccc2C)N=C1C	1	0	-6	0	12	3	x	x
CCn1c(O)c(C2=NCCCC2)c2ccccc21	9.7*	5	8	1	4	0	5	7
Cc1nn(C(C)C(=O)N2CCOCC2)c(C)c1[N+](=O)[O-] (configuration not stated)	11*	3	2	0	3	1	-4	-10
COc1ccc(CN2C/C(=C/c3ccc(C)cc3)N3C(=O)C[C@@H](c4ccccc4)N=C23)c(OC)c1	-10	-9	-10	-1	5	2	x	x
FC(F)(F)c1cc(CNC2CCC23CCCCC3)ccc1Cl (configuration not stated)	1	4	3	x	2	-1	x	x
OC(c1ccccc1)c1ncc(-c2ccc(Cl)cc2)[nH]1 (configuration not stated)	1	3	4	0	0	4	x	x
COC(=O)C[C@@H]1CC[C@H]2[C@@H](COc3ccc(NC(=O)Nc4ccccc4)cc3C(=O)N2C)O1	-2	0	4	0	0	0	x	x
CC(C)C[C@H]1COc2cc(N3CCCC3)ccc2S(=O)(=O)N1C	0	-1	-2	0	7	4	x	x
COc1ccc(C)cc1S(=O)(=O)Nc1ccccc1C	11*	10	-12	0	13	6	-6	-4
N#CCOc1nc(N2CCOCC2)nc(N2CCOCC2)n1	10.0*	-2	11	0	1	0	0	-4
CC1=CCn2c(=O)c3ccccc3c(=O)n2C1	11*	1	0	0	11	2	8	2
NC(=O)c1ccc(NS(=O)(=O)c2ccc(Br)s2)cc1	9.7*	-2	-6	0	7	1	-4	-3
CC1=C(C(=O)OCc2ccc([N+](=O)[O-])cc2)N2C(=O)C(NC(=O)Cc3ccccc3)C2SC1 (configuration not stated)	24*	2	-3	0	8	-3	24*	1
SMILES	PLCg1 inh	PLC-beta3 inh	sPLA2-III inh	proKLK7 act	ADAM10 inh	ADAM17 inh	PLCg1 ctr	PLCb3 confirm
COc1ccc(CN(C)C(=O)c2ccc(NS(=O)(=O)c3ccc4[nH]c(=O)[nH]c4c3)cc2)c(OC)c1	15*	-2	-16	0	3	0	1	-5
COC(=O)[C@@]12CCCCC3=C1N(CCC3)C(=O)[C@H]2CC(=O)N1CCN(C(=O)c2ccco2)CC1	-2	1	7	0	-9	-4	x	x
CN(CCC1CCOCC1)C(=O)C1CCC(=O)N(CCc2ccccc2)C1 (configuration not stated)	9.7*	1	6	-1	-8	0	0	-51
O=C(O)CCC1COc2ccccc2O1 (configuration not stated)	11*	10	8	0	3	4	1	-3
COc1ccc(CN2C[C@]3(C=C(C)Cn4c(=O)n(-c5ccccc5)c(=O)n43)N(C(=O)OCc3ccccc3)C2=NC(=O)c2ccccc2)c(OC)c1	5	3	12	0	8	2	x	x
COC(=O)C1CN(Cc2cn(CCOC(C)=O)nn2)CCS(=O)(=O)N1Cc1ccc(Cl)cc1 (configuration not stated)	1	0	1	1	-5	0	x	x
O=C(c1cccc(S(=O)(=O)N2CCCCC2)c1)N1CCc2ccccc21	15*	8	0	0	7	8	-4	-2
O=C(O)CCC(=O)Nc1ccc(Br)cn1	10*	3	5	-1	-8	0	-4	-12
O=C(CCCn1c(=S)[nH]c2cc3c(cc2c1=O)OCO3)N1CCN(c2ccccc2)CC1	3	2	6	0	-1	2	x	x
CC(C)Oc1cccc(-c2n[nH]c(=S)n2N=Cc2cccc([N+](=O)[O-])c2)c1	2	0	7	0	-2	0	x	x

Compound activity as filed in PubChem BioAssay.
